Key:
Experiment in all cases: DAPPL (digital affinity profiling via proximity ligation, sequencing); 10 mM Tris-HCl pH 7.5, 50 mM NaCl, 1 mM DTT, 4% glycerol, room temperature, 30 min; GST-TFs on glutathione beads, 16-mer random dsDNA library, 0.1% formaldehyde crosslink after washing; high values mean tight binding
Details in all cases: protein: recombinant; tags: N-terminal GST; dsDNA, one strand shown
[1] = molecular target: T1, FLI1 (Homo sapiens, UniProt Q01543 1-452)
T1 sequence: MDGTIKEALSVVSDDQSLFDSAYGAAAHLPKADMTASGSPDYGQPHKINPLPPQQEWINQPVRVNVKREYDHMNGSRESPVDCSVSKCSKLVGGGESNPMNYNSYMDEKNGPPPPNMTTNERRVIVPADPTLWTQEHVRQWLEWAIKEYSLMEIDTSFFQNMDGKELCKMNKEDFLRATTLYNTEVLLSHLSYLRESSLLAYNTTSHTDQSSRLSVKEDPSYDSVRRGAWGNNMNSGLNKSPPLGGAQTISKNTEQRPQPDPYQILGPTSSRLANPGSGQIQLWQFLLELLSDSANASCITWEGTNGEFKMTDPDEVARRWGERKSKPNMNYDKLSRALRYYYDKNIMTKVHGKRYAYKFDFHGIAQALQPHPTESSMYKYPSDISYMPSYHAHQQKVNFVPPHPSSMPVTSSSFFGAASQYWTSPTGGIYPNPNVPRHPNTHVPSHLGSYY
Outline: (§1)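 Yeast served to express human transcription factors as GST fusions, which were then captured on glutathione beads and labelled with DNA barcodes. Pooled with a tag-only sample, they were incubated with 200 nmole of a 16-mer random double-stranded DNA library for 30 min at room temperature in Tris/NaCl/DTT/glycerol buffer, washed, crosslinked with 0.1% formaldehyde, ligated by proximity, amplified by PCR and sequenced. Dividing each hexamer's read frequency for a factor by its frequency for the tag-only sample gives the binding signal.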

[2] = molecular target: T2, ELK1 (Homo sapiens, UniProt P19419 1-428)
T2 sequence: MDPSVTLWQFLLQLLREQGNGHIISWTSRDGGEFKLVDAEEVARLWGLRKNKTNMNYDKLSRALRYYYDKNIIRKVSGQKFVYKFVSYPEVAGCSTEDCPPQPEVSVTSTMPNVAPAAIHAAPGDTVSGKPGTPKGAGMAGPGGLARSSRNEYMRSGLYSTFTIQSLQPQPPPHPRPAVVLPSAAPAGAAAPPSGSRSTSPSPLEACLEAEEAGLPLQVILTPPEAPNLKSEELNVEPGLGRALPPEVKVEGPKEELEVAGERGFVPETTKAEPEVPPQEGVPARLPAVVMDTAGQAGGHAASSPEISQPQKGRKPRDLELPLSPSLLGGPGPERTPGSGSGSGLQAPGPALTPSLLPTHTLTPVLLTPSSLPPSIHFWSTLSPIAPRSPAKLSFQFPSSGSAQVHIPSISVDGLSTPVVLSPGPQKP
Outline: as §1

[3] = molecular target: T3, GABPA (Homo sapiens, UniProt Q06546 1-454)
T3 sequence: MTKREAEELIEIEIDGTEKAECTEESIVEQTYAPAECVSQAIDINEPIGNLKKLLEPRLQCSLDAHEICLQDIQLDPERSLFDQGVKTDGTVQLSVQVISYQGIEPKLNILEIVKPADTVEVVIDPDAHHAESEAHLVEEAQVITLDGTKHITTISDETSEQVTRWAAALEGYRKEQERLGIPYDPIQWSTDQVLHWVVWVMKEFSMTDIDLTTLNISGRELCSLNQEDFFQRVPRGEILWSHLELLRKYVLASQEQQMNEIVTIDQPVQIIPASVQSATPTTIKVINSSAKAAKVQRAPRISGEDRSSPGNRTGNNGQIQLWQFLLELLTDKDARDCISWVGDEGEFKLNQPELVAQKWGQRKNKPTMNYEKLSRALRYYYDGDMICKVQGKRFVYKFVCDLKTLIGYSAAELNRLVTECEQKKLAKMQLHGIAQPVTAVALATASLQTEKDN
Outline: as §1

[4] = molecular target: T4, ERG (Homo sapiens, UniProt P11308 1-479)
T4 sequence: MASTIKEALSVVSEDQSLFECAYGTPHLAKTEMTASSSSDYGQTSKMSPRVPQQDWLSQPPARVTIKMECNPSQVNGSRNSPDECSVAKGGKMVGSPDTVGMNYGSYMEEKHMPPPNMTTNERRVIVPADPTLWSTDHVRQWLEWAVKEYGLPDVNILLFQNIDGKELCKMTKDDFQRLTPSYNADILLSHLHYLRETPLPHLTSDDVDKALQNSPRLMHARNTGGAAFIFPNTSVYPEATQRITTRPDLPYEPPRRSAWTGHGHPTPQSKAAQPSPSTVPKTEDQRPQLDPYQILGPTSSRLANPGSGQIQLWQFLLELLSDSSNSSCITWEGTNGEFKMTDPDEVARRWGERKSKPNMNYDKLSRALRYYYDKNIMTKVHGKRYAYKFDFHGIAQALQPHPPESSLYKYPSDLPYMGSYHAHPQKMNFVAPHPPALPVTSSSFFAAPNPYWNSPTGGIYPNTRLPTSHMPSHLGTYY
Outline: as §1

[5] = molecular target: SPIB (Homo sapiens, UniProt Q01892 1-262)
SPIB, sequence (Q01892 whole entry): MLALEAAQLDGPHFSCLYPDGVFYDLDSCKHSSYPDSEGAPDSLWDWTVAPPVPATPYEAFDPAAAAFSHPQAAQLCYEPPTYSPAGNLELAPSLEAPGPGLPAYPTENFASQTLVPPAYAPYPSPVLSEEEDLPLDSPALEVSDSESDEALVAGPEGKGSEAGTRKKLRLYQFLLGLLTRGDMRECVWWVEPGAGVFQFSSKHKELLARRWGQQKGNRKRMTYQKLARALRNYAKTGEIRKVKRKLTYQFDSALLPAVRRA
Outline: as §1

[6] = molecular target: T5, SPIC (Homo sapiens, UniProt Q8N5J4 1-248)
T5 sequence: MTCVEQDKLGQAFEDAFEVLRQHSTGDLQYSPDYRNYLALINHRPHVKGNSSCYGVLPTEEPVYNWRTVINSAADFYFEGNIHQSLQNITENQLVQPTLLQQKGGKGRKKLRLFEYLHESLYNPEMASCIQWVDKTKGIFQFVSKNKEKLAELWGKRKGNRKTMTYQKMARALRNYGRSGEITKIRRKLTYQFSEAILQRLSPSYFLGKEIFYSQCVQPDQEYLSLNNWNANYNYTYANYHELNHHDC
Outline: as §1

[7] = molecular target: ELF4 (Homo sapiens, UniProt Q99607 1-663)
ELF4, sequence (Q99607 whole entry): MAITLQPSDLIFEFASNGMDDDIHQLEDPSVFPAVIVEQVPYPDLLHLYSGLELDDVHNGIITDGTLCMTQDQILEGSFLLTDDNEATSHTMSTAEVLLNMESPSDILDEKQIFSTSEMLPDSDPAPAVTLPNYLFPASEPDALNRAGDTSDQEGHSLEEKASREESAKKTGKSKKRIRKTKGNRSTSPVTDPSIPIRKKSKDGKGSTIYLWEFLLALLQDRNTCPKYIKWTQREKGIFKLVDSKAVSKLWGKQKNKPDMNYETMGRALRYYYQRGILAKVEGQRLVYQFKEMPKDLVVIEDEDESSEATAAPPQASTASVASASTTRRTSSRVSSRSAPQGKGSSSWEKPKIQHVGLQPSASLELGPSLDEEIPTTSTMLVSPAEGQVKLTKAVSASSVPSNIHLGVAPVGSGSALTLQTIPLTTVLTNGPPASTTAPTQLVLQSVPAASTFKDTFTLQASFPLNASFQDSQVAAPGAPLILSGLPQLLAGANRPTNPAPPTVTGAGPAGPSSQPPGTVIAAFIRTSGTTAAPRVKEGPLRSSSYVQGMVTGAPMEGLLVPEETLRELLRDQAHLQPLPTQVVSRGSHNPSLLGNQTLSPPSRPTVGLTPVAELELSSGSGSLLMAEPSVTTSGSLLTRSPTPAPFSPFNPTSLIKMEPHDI
Outline: as §1

[8] = molecular target: ETV1 (Homo sapiens, UniProt P50549 1-477)
ETV1, sequence (P50549 whole entry): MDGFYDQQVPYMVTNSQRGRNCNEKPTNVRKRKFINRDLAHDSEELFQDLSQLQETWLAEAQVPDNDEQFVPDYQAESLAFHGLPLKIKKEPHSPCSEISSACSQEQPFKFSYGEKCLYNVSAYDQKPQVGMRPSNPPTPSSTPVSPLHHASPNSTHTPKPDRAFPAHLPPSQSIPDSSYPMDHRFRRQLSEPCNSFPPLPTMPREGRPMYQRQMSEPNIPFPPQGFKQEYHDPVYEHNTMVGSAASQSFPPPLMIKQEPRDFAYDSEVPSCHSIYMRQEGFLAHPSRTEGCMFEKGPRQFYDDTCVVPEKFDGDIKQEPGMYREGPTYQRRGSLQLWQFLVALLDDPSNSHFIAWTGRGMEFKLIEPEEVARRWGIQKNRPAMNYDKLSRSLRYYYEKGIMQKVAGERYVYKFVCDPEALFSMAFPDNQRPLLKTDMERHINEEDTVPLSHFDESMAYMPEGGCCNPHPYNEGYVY
Outline: as §1

[9] = molecular target: T6, ETV3L (Homo sapiens, UniProt Q6ZN32 1-361)
T6 sequence: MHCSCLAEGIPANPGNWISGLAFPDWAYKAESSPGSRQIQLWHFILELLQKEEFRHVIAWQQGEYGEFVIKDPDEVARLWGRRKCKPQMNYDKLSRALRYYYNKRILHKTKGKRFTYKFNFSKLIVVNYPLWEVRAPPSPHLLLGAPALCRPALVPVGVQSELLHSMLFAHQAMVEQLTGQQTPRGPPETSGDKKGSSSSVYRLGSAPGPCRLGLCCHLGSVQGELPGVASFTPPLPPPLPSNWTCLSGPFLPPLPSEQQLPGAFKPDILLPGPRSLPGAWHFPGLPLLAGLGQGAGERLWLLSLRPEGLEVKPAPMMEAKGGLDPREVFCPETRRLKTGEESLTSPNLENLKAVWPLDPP
Outline: as §1

[10] = molecular target: T7, ETS2 (Homo sapiens, UniProt P15036 1-469)
T7 sequence: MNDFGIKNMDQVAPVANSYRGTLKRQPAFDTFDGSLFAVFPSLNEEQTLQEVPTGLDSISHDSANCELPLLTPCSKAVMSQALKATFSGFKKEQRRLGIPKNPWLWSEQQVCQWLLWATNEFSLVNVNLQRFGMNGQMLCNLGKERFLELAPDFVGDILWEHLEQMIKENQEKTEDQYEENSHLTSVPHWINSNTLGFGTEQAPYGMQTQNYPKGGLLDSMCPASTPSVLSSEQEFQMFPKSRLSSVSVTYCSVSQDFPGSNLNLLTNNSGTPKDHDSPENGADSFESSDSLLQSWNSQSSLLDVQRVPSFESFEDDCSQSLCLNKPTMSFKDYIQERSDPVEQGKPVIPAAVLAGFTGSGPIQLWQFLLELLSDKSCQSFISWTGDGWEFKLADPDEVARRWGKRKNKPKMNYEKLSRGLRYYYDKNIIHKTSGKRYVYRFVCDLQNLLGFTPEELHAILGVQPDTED
Outline: as §1

[11] = molecular target: T8, ETV7 (Homo sapiens, UniProt Q9Y603 1-341)
T8 sequence: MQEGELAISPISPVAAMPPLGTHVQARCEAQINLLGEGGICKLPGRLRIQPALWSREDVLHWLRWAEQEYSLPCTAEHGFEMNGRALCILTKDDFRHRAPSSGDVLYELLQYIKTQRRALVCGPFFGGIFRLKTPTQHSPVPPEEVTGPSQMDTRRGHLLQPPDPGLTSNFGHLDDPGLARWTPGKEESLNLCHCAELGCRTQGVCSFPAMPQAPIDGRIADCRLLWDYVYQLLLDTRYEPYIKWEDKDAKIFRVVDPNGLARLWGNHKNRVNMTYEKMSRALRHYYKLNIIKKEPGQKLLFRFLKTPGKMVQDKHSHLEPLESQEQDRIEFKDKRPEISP
Outline: as §1

[12] = molecular target: T9, ETV3 (Homo sapiens, UniProt P41162-2 1-143)
T9 sequence: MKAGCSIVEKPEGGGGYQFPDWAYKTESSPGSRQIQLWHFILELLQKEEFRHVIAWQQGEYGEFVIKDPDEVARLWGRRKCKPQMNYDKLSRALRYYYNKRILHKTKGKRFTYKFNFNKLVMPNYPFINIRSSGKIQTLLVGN
Outline: as §1

GGATCT was tested, and the binding signal [1] was 1.08 fold enrichment (6-mer frequency, TF over GST control), the binding signal [2] was 1.07 fold enrichment (6-mer frequency, TF over GST control) and the binding signal [3] was 1.02 fold enrichment (6-mer frequency, TF over GST control). For the same sequence, the binding signal [4] was 1.01 fold enrichment (6-mer frequency, TF over GST control), the binding signal [5] was 1.02 fold enrichment (6-mer frequency, TF over GST control) and the binding signal [6] was 1.01 fold enrichment (6-mer frequency, TF over GST control). The binding signal [7] was 1.02 fold enrichment (6-mer frequency, TF over GST control), the binding signal [8] was 1.03 fold enrichment (6-mer frequency, TF over GST control) and the binding signal [9] was 1.06 fold enrichment (6-mer frequency, TF over GST control). The binding signal [10] was 1 fold enrichment (6-mer frequency, TF over GST control), the binding signal [11] was 1.07 fold enrichment (6-mer frequency, TF over GST control) and the binding signal [12] was 1.08 fold enrichment (6-mer frequency, TF over GST control).

From paper PMC7862700, “An all-to-all approach to the identification of sequence-specific readers for epigenetic DNA modifications on cytosine”
